A selection: hits, their analogues and other compounds. The true share with any hit is near 3.1%.
FGF22 binding = binders of recombinant human FGF22 by thermal shift; 340,000 tested, 1.5% active; Q9HCT0; activity (Tm shift, normalised), % at 9.99 µM; SYPRO orange fluorescence; percent of sucrose octasulfate shift, DMSO zero;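 active = mean Tm shift, scaled 0 neutral to 100 positive control, at about 1.3% or above, every replicate too, limit read from the data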
CASP6 VEID inh = inhibitors of human caspase-6 | P55212 | 350,000 tested, 0.53% active | purified caspase-6, Z-VEID-R110 cleavage fluorescence | inhibition, % at 12.5 µM | AID 686996;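 active = mean inhibition across replicates at least about 35%, with every replicate also reaching that limit, limit read from the data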
Target sequence (P55212 24-179 limits assumed): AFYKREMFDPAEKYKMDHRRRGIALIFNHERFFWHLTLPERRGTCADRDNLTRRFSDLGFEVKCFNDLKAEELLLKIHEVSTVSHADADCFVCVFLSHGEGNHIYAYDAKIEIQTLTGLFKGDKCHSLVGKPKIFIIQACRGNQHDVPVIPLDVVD
Target sequence (P55212 194-293 limits assumed): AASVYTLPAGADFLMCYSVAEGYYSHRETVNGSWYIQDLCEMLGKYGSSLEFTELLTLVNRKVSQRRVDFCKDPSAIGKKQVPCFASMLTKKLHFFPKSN
ERAP1 inh = blocks human ERAP1 aminopeptidase activity | inhibition, % at 10.7 µM | recombinant ERAP1, Leu-AMC fluorescence, 60 min | 340,000 tested, 0.15% active | Q9NZ08;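 active = mean replicate inhibition of at least 30%, or all replicates individually reaching that 30% level; inactive = mean below 30% and not every replicate reaching it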
SIRT5 block = blocks human SIRT5 desuccinylation of peptide | Q9NXA8 | Purified SirT5, succinyl-peptide AMC, trypsin-coupled fluorescence | inhibition, % at 15 µM | 330,000 tested, 1.1% active; in the data active = inhibition above about 15%
Target sequence (Q9NXA8 whole entry, looked up): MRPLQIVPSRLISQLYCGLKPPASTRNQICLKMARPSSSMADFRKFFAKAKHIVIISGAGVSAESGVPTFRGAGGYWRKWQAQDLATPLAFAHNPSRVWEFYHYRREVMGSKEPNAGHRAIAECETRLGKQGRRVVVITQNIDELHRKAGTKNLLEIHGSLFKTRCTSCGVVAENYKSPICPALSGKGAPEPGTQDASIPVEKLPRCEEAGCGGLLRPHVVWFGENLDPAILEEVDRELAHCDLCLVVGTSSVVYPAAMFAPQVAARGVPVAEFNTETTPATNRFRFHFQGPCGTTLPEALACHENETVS
Each line names hits and unclear results; the compound was inactive in the other large screens.

CCOc1cc2c(C#N)c(N3CCCC3)nc(N)c2c(N)n1	none (no result: SIRT5 block)
C=CCn1c(SCC(=O)N(C)C2CCS(=O)(=O)C2)nnc1-c1ccccc1 (stereo not given)	none
CCC(=O)N(C)C[C@H]1Oc2ncc(C#Cc3ccccc3)cc2C(=O)N([C@@H](C)CO)C[C@H]1C	none
COc1ccc(NC(=O)CN(C)CC(=O)Nc2ccc3c(c2)CCC3)cc1	SIRT5 block 112
C[C@@H]1CN([C@@H](C)CO)C(=O)c2cc(NC(=O)Nc3cccc4ccccc34)ccc2O[C@@H]1CN(C)Cc1ccc(C(=O)O)cc1	none
O=C1/C(=C/c2ccco2)SC(=S)N1c1cccnc1	CASP6 VEID inh 83
O=C(COc1ccc(Cl)cc1Br)Nc1nnc(C2CC2)s1	none
COc1ccc(CN(C)C[C@H]2OCCCC[C@H](C)Oc3ccc(NS(=O)(=O)c4ccc(C)cc4)cc3C(=O)N([C@H](C)CO)C[C@H]2C)cc1	none (no result: FGF22 binding)
COc1ccc(Br)cc1/C=C/C(=O)NCC(=O)O	FGF22 binding 44
O=C(O)C[C@@H]1CC[C@@H]2[C@H](COC[C@H](O)CN2S(=O)(=O)c2ccc(F)cc2)O1	none
Cc1nn(-c2ccccc2)c(N)c1C1(O)C(=O)N(C(C)C)c2ccccc21 (stereo not given)	none
Cc1cnc(CN2CCc3c([nH]c4ccccc34)C2CC(C)C)[nH]1 (stereo not given)	FGF22 binding 43
Cc1cccc(C)c1NC(=O)C(C1CC1)n1c(=O)c(-c2ccco2)nc2ccccc21 (stereo not given)	CASP6 VEID inh 36
COc1ccc(CC(=O)NC(C)CCc2ccccc2)cc1OC (stereo not given)	none
O=S(=O)(c1ccccc1)c1nc(-c2cccc(Cl)c2)oc1N1CCOCC1	none
C=CCNC(=S)N/N=C/c1cccc([N+](=O)[O-])c1	FGF22 binding 43.2
C[C@H]1CN([C@@H](C)CO)C(=O)c2cccc(NC(=O)CCCCCC(=O)Nc3ccccc3N)c2O[C@H]1CN(C)CC1CCCCC1	none
C[C@@H]1CCCCO[C@H](CN(C)Cc2ccc(Cl)c(Cl)c2)[C@@H](C)CN([C@@H](C)CO)C(=O)c2cc(N(C)C)ccc2O1	none
O=C(O)CSc1nnc(Nc2ccccc2)n1-c1ccccc1	FGF22 binding 44
COc1ccc(S(=O)(=O)Nc2ccc3c(c2)C(=O)N([C@@H](C)CO)C[C@H](C)[C@H](CN(C)S(=O)(=O)c2cn(C)cn2)O3)cc1	none
CCCCCCCCCCCCCCCC[n+]1cccc(C(=O)N(CC)CC)c1	ERAP1 inh 68
Cc1ccc(OCCNC(=O)C2CCCCC2)cc1	SIRT5 block 19
Oc1ccc(/C=N/N2CCCCC2)c(O)c1O	CASP6 VEID inh 39
O=C(C[C@H]1CC[C@H]2[C@@H](COC[C@H](O)CN2C(=O)c2ccncc2)O1)NC1Cc2ccccc2C1	none
CCCNC(=O)N1[C@@H]2Cn3c(cccc3=O)[C@H]1[C@@H](C(=O)N1CCC(Cc3ccccc3)CC1)[C@@H]2CO	SIRT5 block 20.9
C[C@H]1CN([C@@H](C)CO)C(=O)CCCn2nncc2CO[C@@H]1CN(C)C(=O)CCCN(C)C	SIRT5 block 22.1
CCn1c(C)cc(/C=C2/SC(=S)N(CC(=O)O)C2=O)c1C	SIRT5 block 15 (no result: ERAP1 inh)
COC(=O)C1CCN(Cc2ccc(OCCCN3CCN(c4ccc([N+](=O)[O-])cc4)CC3)cc2)CC1	SIRT5 block 16
COc1ccc(S(=O)(=O)N2CCCCN3[C@H](C2)[C@@H](c2ccc(C#CC(C)C)cc2)[C@@H]3CO)cc1	SIRT5 block 16
O=c1cc(O)c2sc3nc4c(c(C(F)(F)F)c3c2[nH]1)CCCCC4	SIRT5 block 16.6 (no result: ERAP1 inh)
Cc1[nH]ncc1Nc1ccccc1C(C)C	none
N#CCCN1CCN(C2=NC(=O)/C(=C\c3cccs3)S2)CC1	FGF22 binding 44
CC(=O)N1[C@@H]2c3ccc(C4=CCCC4)c(=O)n3C[C@H]1[C@H](CO)[C@H]2C(=O)NCc1ccccc1	none
C[C@@H]1CN([C@@H](C)CO)C(=O)c2cc(-c3ccccc3)cnc2O[C@@H]1CN(C)C(=O)c1ccccc1F	none (no result: CASP6 VEID inh)
CC(C)(C)S(=O)(=O)/C(C#N)=N/Nc1ccc(C#N)cc1	none
CC(C)CC#Cc1ccc2c(c1)O[C@@H](CN(C)Cc1ccccc1F)[C@H](C)CN([C@H](C)CO)S2(=O)=O	SIRT5 block 22
CNC(=O)COC(=O)/C=C/c1ccco1	none
NC(=O)[C@H]1[C@@H]2C(=O)O[C@@H](c3ccccc3)[C@@H](c3ccccc3)N2[C@@H](c2ccc(OCCO)cc2)[C@]12C(=O)Nc1ccc(C#CC3(O)CCCCCC3)cc12	none
O=C(OCC(=O)N1CCN(Cc2ccccc2)CC1)c1ccc(Cl)cc1	FGF22 binding 44
COc1ccc(Br)cc1/C=C/C(=O)NC(=S)Nc1ccc(Cl)c(C(=O)O)c1	none
COc1ccc(NC(=O)Nc2ccc3c(c2)C(=O)N([C@H](C)CO)C[C@@H](C)[C@H](CN(C)S(=O)(=O)c2cn(C)cn2)OCCCC[C@@H](C)O3)cc1	none (no result: CASP6 VEID inh, ERAP1 inh, SIRT5 block)
C[C@@H]1CCCCO[C@H](CN(C)S(=O)(=O)c2ccccc2)[C@@H](C)CN([C@H](C)CO)C(=O)c2cc(NC(=O)CCC(F)(F)F)ccc2O1	FGF22 binding 3.9
COc1cc(OC)cc(C(=O)N2CCC(N3CCN(c4ccccc4OC)CC3)CC2)c1	SIRT5 block 24
O=C1NN(c2ccc(Cl)cc2)C(=O)/C1=C\c1ccc(-c2cccc(C(=O)O)c2)o1	CASP6 VEID inh 73, SIRT5 block 28
CN(Cc1ccco1)c1ncnc2ccc(-c3ccoc3)cc12	CASP6 VEID inh 39
O=C(NNC(=O)C1CC1)c1cc2cc3ccccc3nc2s1	FGF22 binding 43
CCc1cc2c(=O)c(-c3cnn(-c4ccccc4)c3)c(C)oc2cc1OCC(=O)Nc1cccc(C)c1	SIRT5 block 27
COc1ccccc1NC(=O)N[C@@H]1CC[C@H](CCNC(=O)Cc2ccccn2)O[C@@H]1CO	none
CCOC(=O)C1(Cc2ccccc2C)CCCN(C(=O)CCc2cccnc2)C1 (stereo not given)	CASP6 VEID inh 59.6
CC1CC(C)CN(S(=O)(=O)c2ccc3c(c2)oc(=O)n3CC(=O)NCc2cccnc2)C1 (stereo not given)	SIRT5 block 22 (no result: ERAP1 inh)
Cc1ccc(C2=NN(S(=O)(=O)c3ccccc3)C(c3ccccc3O)C2)cc1 (stereo not given)	FGF22 binding 44
C[C@@H](NC(=O)C[C@@H]1CC[C@H](NC(=O)CN2CCOCC2)[C@H](CO)O1)c1ccccc1	none
CSc1ccccc1NC(=O)COC(=O)/C=C/c1ccco1	CASP6 VEID inh 41 (no result: FGF22 binding, SIRT5 block)
COc1ccc(S(=O)(=O)Nc2ccc3c(c2)C(=O)N([C@H](C)CO)C[C@@H](C)[C@H](CN(C)Cc2ccc(C(F)(F)F)cc2)OCCCC[C@H](C)O3)cc1	SIRT5 block 15
CCNC(=O)C[C@@H]1CC[C@@H]2[C@@H](COc3ccc(NC(=O)Nc4ccc(Cl)cc4)cc3C(=O)N2C)O1	none
Cc1noc(N)c1C1(O)C(=O)N(C(C)C)c2ccccc21 (stereo not given)	FGF22 binding 43
CCOc1ccc(S(=O)(=O)Nc2ccc(C(=O)NNC(=O)c3ccncc3)cc2)cc1	none
COc1ccc(NC(=O)N(C)C[C@H]2OCCCC[C@@H](C)Oc3ccc(NC(=O)CCC(F)(F)F)cc3C(=O)N([C@@H](C)CO)C[C@H]2C)cc1	none
COc1ccc(NC(=O)c2ccc3c(c2)NC(=O)CS3)cc1	none
COCC(=O)N(C)C[C@H]1Oc2cc(C3=CCCCC3)ccc2S(=O)(=O)N([C@@H](C)CO)C[C@H]1C	none
